Experimental data as given in article PMC4336329 (PLoS ONE, 2015).
Out of some 310,000 compounds screened, about 14,000 (4.5%) showed an effect of 50% or more. Effects have a minus sign here. The entries come from a sample that favours strong results as a whole.

These molecules were tested against human ether-à-go-go-related gene (hERG) potassium channel (human, UniProt Q12809) (assay: primary screen, population patch clamp on CHO cells stably expressing hERG; higher = less effect of the substance).
human ether-à-go-go-related gene (hERG) potassium channel, sequence (Q12809 whole entry, looked up): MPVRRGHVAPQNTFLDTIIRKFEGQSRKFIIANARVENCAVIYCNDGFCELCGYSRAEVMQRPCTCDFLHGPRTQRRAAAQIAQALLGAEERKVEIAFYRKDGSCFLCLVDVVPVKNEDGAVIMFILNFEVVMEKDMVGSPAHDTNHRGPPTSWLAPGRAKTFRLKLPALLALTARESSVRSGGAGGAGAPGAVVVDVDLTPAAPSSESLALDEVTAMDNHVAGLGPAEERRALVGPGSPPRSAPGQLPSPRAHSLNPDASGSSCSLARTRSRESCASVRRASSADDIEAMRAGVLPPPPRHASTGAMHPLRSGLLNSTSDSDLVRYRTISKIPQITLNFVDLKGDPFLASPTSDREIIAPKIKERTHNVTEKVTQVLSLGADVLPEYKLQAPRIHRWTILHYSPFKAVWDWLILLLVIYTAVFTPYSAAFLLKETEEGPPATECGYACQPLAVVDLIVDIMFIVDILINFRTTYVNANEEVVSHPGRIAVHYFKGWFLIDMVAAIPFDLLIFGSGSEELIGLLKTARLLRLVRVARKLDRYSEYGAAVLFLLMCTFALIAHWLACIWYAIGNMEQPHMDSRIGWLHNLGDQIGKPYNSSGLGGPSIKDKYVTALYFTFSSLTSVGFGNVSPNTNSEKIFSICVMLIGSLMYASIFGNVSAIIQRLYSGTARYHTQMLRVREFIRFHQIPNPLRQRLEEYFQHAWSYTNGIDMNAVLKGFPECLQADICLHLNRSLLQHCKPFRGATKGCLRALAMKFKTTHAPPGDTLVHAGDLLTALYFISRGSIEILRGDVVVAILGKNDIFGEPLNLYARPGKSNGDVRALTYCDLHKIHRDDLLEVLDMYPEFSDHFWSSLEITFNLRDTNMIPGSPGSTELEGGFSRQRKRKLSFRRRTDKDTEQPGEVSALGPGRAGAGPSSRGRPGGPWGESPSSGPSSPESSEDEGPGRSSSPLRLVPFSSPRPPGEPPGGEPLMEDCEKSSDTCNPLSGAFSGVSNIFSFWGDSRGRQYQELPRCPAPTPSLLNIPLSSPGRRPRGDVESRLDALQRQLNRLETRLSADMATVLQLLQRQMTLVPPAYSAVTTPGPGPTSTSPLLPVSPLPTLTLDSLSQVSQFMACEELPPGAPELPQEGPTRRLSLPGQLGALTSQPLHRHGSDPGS
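Also: peak tail current of the secondary pulse compared with the same well before compound.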

SMILES	hERG current change (%, negative = inhibition) at 10uM [%]
CCC(C)N=CC1=C(O)C(C(=O)OC)C(C)(C)CC1=O (stereo not shown)	-5.35
Cl.c1ccc2c(c1)N1CCN=C1N2CCN1CCCCC1	-15.3
CN(C)CCN(C(=O)c1ccc(S(=O)(=O)N(C)C)cc1)c1nc2cc3c(cc2s1)OCCO3.Cl	-40.7
Cc1nnc(SCC(=O)Nc2ccc([N+](=O)[O-])cc2)n1CC1CCCO1 (stereo not shown)	-55.5
CC1(c2ccccc2)O[C@@H]2C[C@H]3[C@@H]4CCC5=CC(=O)C=C[C@]5(C)[C@@]4(F)[C@@H](O)C[C@]3(C)[C@]2(C(=O)CO)O1 (stereo partly shown)	-78.6
CC(O)(C#CCN1CCCCC1)c1ccccc1 (stereo not shown)	1.9
Cc1ncoc1C(=O)N1CCCC(C(=O)c2cccc(OC(C)C)c2)C1 (stereo not shown)	10.3
CCCC(c1nnnn1CCc1ccccc1)N1CCN(C2CCCC2)CC1 (stereo not shown)	-48.9
COc1cc(NC(=O)c2ccc3c(c2)OCO3)ccc1NC(=O)c1ccco1	10.4
CC(C)c1ccc(CN(C)CC(O)c2ccccc2)cc1.O=C(O)C(=O)O (stereo not shown)	-18.9
O=C(CSc1nnc(C2CC2)n1C1CC1)Nc1cccc(Br)c1	-75.1
O=C(OCC1CC(c2ccccc2)=NO1)c1ccc(Cl)cc1 (stereo not shown)	18.6
N#CCCn1cc(C(=O)Nc2ccc([N+](=O)[O-])cc2)c(-c2ccccc2)n1	-80.1
COc1ccccc1C(=O)C1CCCN(Cc2cccc(OCCO)c2)C1 (stereo not shown)	-19.6
CC1(C)CC(=O)N(CC(=O)O)c2ccccc2S1(=O)=O	3.52
COc1cc(/C=N\Nc2nc3ccccc3[nH]2)cc(OC)c1OC	-19.8
COc1ccc(-c2nnc(OCc3ccccc3)c3ccccc23)cc1	1.82
CCOc1cccc2sc(N(CCN(C)C)C(=O)c3cc4ccccc4cc3OC)nc12.Cl	-68.1
Cc1occc1-c1nnc(SCC(=O)Nc2ccccc2)n1C(C)c1ccccc1 (stereo not shown)	-37.6
CC(=O)OCC(=O)N1CCN(c2ccc([N+](=O)[O-])cc2)CC1	-63.3
FC(F)(F)c1ccccc1CN1CCC(Cc2ccccc2)CC1	12
CCOC(=O)c1c(NC(=O)CN2CCN(C(=O)c3ccco3)CC2)sc(C(N)=O)c1C	-20.1
O=C(C1=C[C@@H](c2coc3ccccc3c2=O)C[C@@H](OCc2ccc(CO)cc2)O1)N1CCOCC1	-24.7
NC(=O)c1ccccc1NC(=O)c1ccc2c(c1)OCO2	5.14

SMILES	hERG current change (%, negative = inhibition) at 10uM [%]
O=C(CSc1nc2c(c(=O)n1-c1ccc(Cl)cc1)SCC2)NCc1ccco1	-19.4
COc1ccccc1C(=O)C1CCCN(C(=O)c2ccccn2)C1 (stereo not shown)	12.4
O=c1[nH]c(=O)n(CCc2ccc(F)cc2)c(O)c1C=NCCCn1ccnc1	-3.22
CN(C)c1nc(-c2ccccc2)nc(-c2ccc(Cl)cc2)c1C#N	8.49
O=C(NCCCn1ccnc1)c1noc2c1CCCC2	-41.8
Cn1c(-c2ccc(Cl)cc2)cnc1NCc1cc2c(cc1[N+](=O)[O-])OCO2.O=C(O)C(=O)O	-62.6
O=C(NNC(=O)c1nn(-c2ccc(F)cc2)ccc1=O)c1ccccc1Cl	-5
CN1/C(=C\C=Nc2cc(S(=O)(=O)N3CCOCC3)ccc2N2CCOCC2)C(C)(C)c2ccccc21	-71
Cc1cc(C)cc(NC(=O)C2CCN(S(=O)(=O)c3ccc4c(c3)NC(=O)C(C)S4)CC2)c1 (stereo not shown)	8.79
CCOc1ccc(C(=O)CCC(=O)N(CC)CC(=O)NCc2cccs2)cc1	-19.9
O=C(N/C(=C\c1ccccc1)C(=O)N1CCOCC1)c1ccccc1Br	17.9
CCN(CC(=O)NCc1ccc(F)cc1)C(=O)c1ccc(Cl)cc1	-23.7
COc1cccc(CNCCO)c1OCc1ccc(Cl)cc1.Cl	-18
Nc1nc(CN2CCN(c3ccccc3F)CC2)nc(Nc2ccccc2)n1	-57.1
C=CCc1ccc(OCC(O)CN2CCN(c3ccccc3)CC2)c(OC)c1.Cl (stereo not shown)	-70.3
Cc1ccc(C(=O)N/N=C2\CCSC2)cc1[N+](=O)[O-]	-2.95
CC(=O)c1cccc(NC(=S)NC(=O)c2ccccc2Br)c1	10.9
Cc1cccc(N2CCN(C(=O)c3ccncc3)CC2)c1C	-37
Cc1ccc2oc(C(=O)NCC(c3ccco3)N3CCCC3)c(C)c2c1 (stereo not shown)	-33.8
Cc1ccc(NC(=O)C(c2ccccc2)N2CCN(CC(=O)NC3CC3)CC2)cc1Cl (stereo not shown)	-46.7
COc1ccccc1NC(=O)C(=O)NCC(c1ccco1)N1CCc2ccccc21 (stereo not shown)	-1.64
CNCc1c(OCc2ccc(F)cc2)ccc2ccccc12.Cl	-49.1
CCC[N+](CC#Cc1ccccc1)(CCC)CC(=O)OCC	-1.25
CCO[C@H]1OC(C(=O)NCc2ccccc2)=C[C@@H](c2ccccc2)[C@@H]1CCCO	-19.6

SMILES	hERG current change (%, negative = inhibition) at 10uM [%]
COc1cc(CC(=O)N/N=C/c2ccccc2)c([N+](=O)[O-])cc1OC	0.219
O=C(NCCCNC(=O)c1cnccn1)c1cccc(Cl)c1	-5.72
O=C(CSc1nc2ccccc2s1)N/N=C/c1ccccc1C(=O)O	30.5
O=C(COC(=O)CNS(=O)(=O)c1ccc(F)c(F)c1F)Nc1ccc(OC(F)F)cc1	-65.2
COc1cc2ccccc2cc1C(=O)N(CCN(C)C)c1nc2c(C)cccc2s1.Cl	19.2
CN(CCc1ccccn1)C(=O)c1ccc(OC2CCN(Cc3ccccn3)CC2)cc1	4.04
Cc1cc2ncc(-c3cccc(Cl)c3)cn2n1	8.42
O=C(Nc1ccc(S(=O)(=O)Nc2ncccn2)cc1)c1cccc(Br)c1	16.5
CC(C)(C)OC(=O)N1CC(O)CC1C(=O)OCC(=O)c1ccccc1 (stereo not shown)	5.86
CCc1ccc(OCC(=O)N/N=C/c2cc([N+](=O)[O-])ccc2N2CCOCC2)cc1	-14.6
O=S1(=O)N=C(N2CCc3ccccc3C2)c2ccccc21	-39
Cc1ccc(CN2CCN(/N=C/c3ccc(O)c(O)c3)CC2)cc1	-21.7
COc1ccc(C)cc1N(CC(=O)O)S(=O)(=O)c1ccc(C)cc1	17.1
Cc1ccccc1OCCN1CCCC1	7.01
CCCCc1nc2ccccc2n1CC(=O)NN	16.3
O=C(NC(=C(Cl)Cl)S(=O)(=O)c1ccc(Cl)cc1)c1ccccc1	3.23
CCO[C@H]1OC(C(=O)N2CCN(Cc3ccc4c(c3)OCO4)CC2)=C[C@@H](C2CCCCC2)[C@@H]1CCCO	-55.5
COc1ccc(N(CC(=O)NCC2CCCO2)S(=O)(=O)c2ccc(C)cc2)cc1OC (stereo not shown)	-3.96
CN(C)S(=O)(=O)c1cccc(COC(=O)c2cc([N+](=O)[O-])ccc2N2CCOCC2)c1	-52.7
Cc1cc(=O)n(C)c(=O)n1CCCCOc1cccc([N+](=O)[O-])c1	-14.5
O=C1[C@@H]2C(Cc3ccc(O)cc3)NC3(C(=O)Nc4ccc(F)cc43)[C@@H]2C(=O)N1c1ccc(F)cc1 (stereo partly shown)	10.1
CCCCN(CC)Cc1ccc(CNC(=S)Nc2ccc(C)cc2Cl)o1	-32.1
CN(C(=S)NC(=O)C1(C)CC1(Cl)Cl)c1ccccc1 (stereo not shown)	16.7
O=C1N(CN2C(=O)C3(OCCO3)c3ccccc32)c2ccccc2C12OCCO2	17.1

SMILES	hERG current change (%, negative = inhibition) at 10uM [%]
COc1ccc(C(=O)c2ccc(N3CCOCC3)c([N+](=O)[O-])c2)cc1	-43.7
CN(C(=O)C1CCOC1)c1nnc(-c2cnccn2)s1 (stereo not shown)	11.1
Cc1ccc(S(=O)(=O)/C(C#N)=C/c2c(N3CCN(Cc4ccccc4)CC3)nc3ccccn3c2=O)cc1	5.58
O=C1CCc2cc(S(=O)(=O)N3CCCC3C(=O)NC3CCCCCCC3)ccc2N1 (stereo not shown)	-50.3
COC(=O)C(NS(=O)(=O)c1ccc(NC(C)=O)cc1)C(C)C (stereo not shown)	-0.58
CCN1CCN(CC(O)COc2ccc(C(C)=O)cc2)CC1.Cl (stereo not shown)	2.15
COC(=O)C1CN(C(=O)COc2cccc(C)c2C)c2ccccc2O1 (stereo not shown)	-6.63
Cc1ccc(CN2[C@@H](CC(C)C)COCCS2(=O)=O)cc1	-2.46
CCN(CC)CCNC(C(=O)Nc1cccc(C(C)=O)c1)c1ccccc1.O=C(O)C(=O)O (stereo not shown)	-79.1
COc1ccc(NC(=O)C/C(C)=N/NC(=O)c2cccs2)c([N+](=O)[O-])c1	-54.4
Cc1ccc(CN2CCN(Cc3ccc4cccc(F)c4n3)CC2CCO)cc1 (stereo not shown)	-68.6
COc1cc(C(=O)NCCSc2ccc(Cl)cc2)cc(OC)c1OC	-3.08
C=CCSc1nnc2n(-c3ccccc3OC)c(=O)c3c4c(sc3n12)CCC4	-64.5
O=C(O)c1ccc2c(c1)OCCCO2	4.27
CCCc1cc(NCCCO)n2c(nc3ccccc32)c1C#N	-16.6
CCOC(=O)c1sc(NC(=O)C2C3C=CC(C3)C2C(=O)O)nc1C (stereo not shown)	16.2
Cc1ccc(S(=O)(=O)N2CCN(C(=O)CN3C(=O)c4ccccc4C3=O)CC2)c(C)c1	9.02
CCOc1ccc(CN(C)CC(=O)NCc2ccccc2)cc1	-76.1
O=C(Nc1ccc2c(c1)OCO2)c1cnn2c1NC(c1ccco1)CC2C(F)(F)F (stereo not shown)	-4.57
O=C(Cn1cc([N+](=O)[O-])cn1)NCc1ccccc1	20.9
O=C(c1ccco1)N1CCN(C(=O)c2ccc(CS(=O)c3cccc(Cl)c3)o2)CC1 (stereo not shown)	-14
O=C(NCc1cccs1)c1cc(S(=O)(=O)N2CCCCC2)ccc1Cl	5.07
